A short description of test [1]: Nuclear factor erythroid 2-related factor 2/antioxidant responsive element (Nrf2/ARE) small molecule agonists: luciferase reporter gene qHTS assay in human keratinocytes (AID 1919969). Note: nearly all actives have a fitted effect of over 35% in size. Note: potency is the fitted concentration of half-maximal effect. For orientation: In a reporter assay the amount or activity of a reporter protein is the signal.
Test [2] deals with Gonadotropin-releasing hormone receptor (Homo sapiens) (UniProt P30968). The experiment in a line: Human gonadotropin-releasing hormone receptor (GnRHR) small molecule agonists, calcium flux assay in GnRHR-HEK293 cells (AID 1920063). Note: nearly all actives have a fitted effect of over 35% in size. An outline of the steps:
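HEK293 cells stably expressing human GnRHR were plated 18 h at 37 °C, loaded with calcium dye 1 h at 37 °C, then given compound in agonist mode; fluorescence (Ex/Em 480/540) read kinetically for 3 min at 1 s intervals.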

In test [3] the target is KiSS-1 receptor (Homo sapiens) (UniProt Q969F8). Put plainly: Human kisspeptin (KISS1R) small molecule agonists, calcium flux assay in KISS1R-HEK293 cells (AID 1920064; active = well fitted activation curve with a large enough effect in the repeat runs). An outline of the steps: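 HEK293 cells stably expressing human KISS1R were plated 18 h at 37 °C, loaded with calcium dye for 1 h at 37 °C, then given compound by pin tool. Fluorescence (Ex/Em 480/540) was read kinetically for 3 min.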
Sequence of KiSS-1 receptor (Homo sapiens) (Q969F8 whole entry, looked up): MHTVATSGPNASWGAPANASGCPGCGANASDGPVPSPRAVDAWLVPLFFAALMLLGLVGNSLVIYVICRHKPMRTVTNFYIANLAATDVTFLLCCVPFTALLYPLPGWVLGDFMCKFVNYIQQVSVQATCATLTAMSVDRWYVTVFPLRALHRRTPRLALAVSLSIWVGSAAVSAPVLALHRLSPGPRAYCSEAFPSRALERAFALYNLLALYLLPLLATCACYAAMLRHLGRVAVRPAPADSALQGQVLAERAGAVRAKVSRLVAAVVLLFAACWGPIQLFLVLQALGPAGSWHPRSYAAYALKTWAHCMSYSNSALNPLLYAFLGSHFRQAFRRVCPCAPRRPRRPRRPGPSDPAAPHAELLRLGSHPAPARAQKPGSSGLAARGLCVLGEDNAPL
For orientation: A change in cytosolic calcium serves as a functional read-out for many receptors and channels.

A short description of test [4]: G protein-coupled receptor (GPCR) small molecule agonists, calcium flux assay: HEK293 wild type cell line counter screen (AID 1920065). An outline of the steps:
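Cells were plated and cultured 18 h at 37 C/5% CO2, then loaded with calcium dye for 1 h at 37 C. Compounds in DMSO were pin-transferred in agonist mode, and fluorescence (Ex/Em 480/540) was read kinetically for 3 min at 1 s intervals.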

The nature of test [5]: p53 small molecule agonists, cell-based qHTS assay with human liver microsomes (AID 1963577).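 Note: p53 response element beta-lactamase reporter cells with liver microsomes plus NADPH.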 In outline: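 HLM-supplemented p53RE-bla reporter assay: 16 h compound exposure at 37 C, microsomes and NADPH each 0.5 mg/mL final, read by fluorescence intensity.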
For orientation: Quantitative high-throughput screening tests each substance at several concentrations.

Test [6] is described as follows: p53 small molecule agonists, cell-based qHTS assay with rat liver microsomes (AID 1963578). An outline of the steps: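 Quantitative HTS of the Tox21 10K library: p53RE-bla cells, rat liver microsomes plus NADPH at 0.5 mg/mL final each, 16 h at 37 C, beta-lactamase fluorescence detection.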
A short description of test [7]: p53 small molecule agonists, cell-based qHTS assay with human liver microsomes: qHTS cell viability counter screen (AID 1963579). Note: nearly all actives have a fitted effect of over 45% in size. Note: potency is the fitted concentration of half-maximal effect. In outline: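 Viability of p53RE-bla cells is measured as CellTiter-Glo luminescence following a 16 h, 37 C incubation with compound, liver microsomes from human donors and NADPH.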
The nature of test [8]: p53 small molecule agonists, cell-based qHTS assay with rat liver microsomes: qHTS cell viability counter screen (AID 1963580). Note: nearly all actives have a fitted effect of over 45% in size. Note: potency is the fitted concentration of half-maximal effect. In outline: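 Viability is assessed in parallel with the p53 reporter read: HCT-116 p53RE-bla cells receive compounds plus rat microsomes and NADPH (0.5 mg/mL final apiece), incubate 16 h at 37 C, and then CellTiter-Glo luminescence is recorded.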

The nature of test [9]: p53 small molecule agonists, cell-based qHTS assay: qHTS cell viability counter screen (AID 1963581). Note: nearly all actives have a fitted effect of over 45% in size. Note: potency is the fitted concentration of half-maximal effect. In outline: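 p53RE-bla HCT-116 cells were exposed to compounds for 16 h at 37 C; after the beta-lactamase FRET read in the same wells, CellTiter-Glo was added and luminescence (intracellular ATP) read after 30 min at room temperature.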
Test [10] concerns the target 5-hydroxytryptamine receptor 2A (Homo sapiens) (UniProt P28223). Put plainly: 5-hydroxytryptamine receptor 2A (HTR2A) small molecule agonists, cell-based qHTS assay (AID 1963587). Note: nearly all actives have a fitted effect of over 30% in size. Note: potency is the fitted concentration of half-maximal effect. In outline: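 CHO cells stably expressing human HTR2A, plated 18 h, loaded with calcium dye 1 h at 37 C. Agonist mode: compounds added and intracellular calcium fluorescence recorded kinetically for 2 min at 1 sec intervals.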

Test [11] concerns the target Muscarinic acetylcholine receptor M1 (Homo sapiens) (UniProt P11229). The experiment in a line: Cholinergic receptor muscarinic 1 (CHRM1) small molecule antagonists, cell-based qHTS assay (AID 1963588). Note: nearly all actives have a fitted effect of over 40% in size. Note: potency is the fitted concentration of half-maximal effect. An outline of the steps: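 CHRM1-CHO calcium-flux assay, antagonist mode. Cells were seeded 18 h, dye-loaded 1 h at 37 C and given compound for 5 min at RT, then acetylcholine was added at 50nM. FDSS fluorescence was read 3 min; 15 concentrations, three runs.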

Test [12] shares this target. The experiment in a line: Cholinergic receptor muscarinic 1 (CHRM1) small molecule agonists, cell-based qHTS assay (AID 1963589). Note: nearly all actives have a fitted effect of over 35% in size. In outline:
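CHO cells stably expressing human CHRM1, seeded 18 h at 37 C/5% CO2, dye-loaded 1 h at 37 C, then given compound in agonist mode; intracellular calcium fluorescence read kinetically at 1 s intervals. Fifteen concentrations, three independent runs.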

A short description of test [13]: cAMP Responsive Elements (CRE) small molecule agonists, cell-based qHTS assay (AID 1963590). In outline: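 CRE-bla HEK 293T cells in DMEM with 10% dialyzed FBS, NEAA, pyruvate and 25 mM HEPES were plated 18 h at 37 C/5% CO2, then exposed to compounds in DMSO for 3 h before LiveBLAzer B/G FRET substrate addition.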
A short description of test [14]: cAMP Responsive Elements (CRE) small molecule antagonists, cell-based qHTS assay (AID 1963591; active = well fitted inhibition curve with a large enough effect in the signal ratio in the repeat runs, not every such curve was filed as active; the % refers to the signal ratio). An outline of the steps:
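CRE-bla HEK293T cells were plated 18 h at 37 °C/5% CO2, pinned with compound in DMSO, then stimulated with NKH477 at 0.25 uM final for 3 h. LiveBLAzer B/G FRET substrate was added and plates incubated 2 h at room temperature.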

Test [15] deals with Beta-2 adrenergic receptor (Homo sapiens) (UniProt P07550). Put plainly: Adrenergic beta2 receptor (ADRB2) small molecule antagonists, cell-based qHTS assay (AID 1963592). Note: series mostly up to about 92 µM; nearly all actives have a fitted effect of over 50% in size. In outline:
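Cells (CHO, stable ADRB2 overexpression) incubated 18-20hr at 37C; compounds added from DMSO; agonist mix (1nM isoproterenol, 100uM IBMX, 25uM Ro-20-1724) added; 0.5hr RT; d2-cAMP and anti-cAMP-cryptate added; 1hr RT; 665/615 nm read.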

In test [16] the target is D(2) dopamine receptor (Homo sapiens) (UniProt P14416). The experiment in a line: Dopamine D2 receptor (DRD2) small molecule agonists, cell-based qHTS assay (AID 1963594). Note: nearly all actives have a fitted effect of over 35% in size. In outline: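 HEK293 cells stably expressing human DRD2, pre-treated with PDE inhibitor Ro20-1724 (0.1 mM final) and compound 10 min at room temperature, then stimulated with NKH477 (200nM […]) for 30 min. cAMP read by HTRF (665/620 nm).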
Sequence of D(2) dopamine receptor (Homo sapiens) (P14416 whole entry, looked up): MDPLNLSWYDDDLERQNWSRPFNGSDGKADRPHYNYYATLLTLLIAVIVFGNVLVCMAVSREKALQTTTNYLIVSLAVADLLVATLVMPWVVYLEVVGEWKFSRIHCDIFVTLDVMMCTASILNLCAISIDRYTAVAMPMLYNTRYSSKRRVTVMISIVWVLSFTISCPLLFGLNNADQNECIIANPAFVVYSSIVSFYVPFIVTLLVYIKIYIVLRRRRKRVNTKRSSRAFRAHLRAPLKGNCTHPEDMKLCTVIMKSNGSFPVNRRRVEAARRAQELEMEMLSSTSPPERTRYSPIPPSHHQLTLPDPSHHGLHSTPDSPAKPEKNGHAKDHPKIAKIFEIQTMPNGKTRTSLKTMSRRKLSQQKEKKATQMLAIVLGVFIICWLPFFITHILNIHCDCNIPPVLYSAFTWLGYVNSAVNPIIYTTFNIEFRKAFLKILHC

Test [17] has the same target. Put plainly: Dopamine D2 receptor (DRD2) small molecule antagonists, cell-based qHTS assay (AID 1963595; active = well fitted inhibition curve with a large enough effect in the signal ratio in the repeat runs, with a control signal flat; the % refers to the signal ratio). In outline:
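Antagonist mode in DRD2-HEK293 cells: after compound addition with 0.1 mM Ro20-1724, cells received quinpirole (12 nM) and NKH477 (200 nM) for 30 min at room temperature; HTRF cAMP read after 1 h detection.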

The target of test [18] is 5-hydroxytryptamine receptor 2A (Homo sapiens) (UniProt P28223). The experiment in a line: 5-hydroxytryptamine receptor 2A (HTR2A) small molecule antagonists, cell-based qHTS assay (AID 1963586). Note: nearly all actives have a fitted effect of over 45% in size. Note: potency is the fitted concentration of half-maximal effect. In outline:
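Antagonist-mode intracellular calcium assay: DOI (4 nM) added after 5 min compound pre-incubation at room temperature to dye-loaded HTR2A-CHO cells. Fluorescence followed for 3 min, sampled every second.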

Test [19] can be described thus: p53 small molecule agonists, cell-based qHTS assay (AID 1963582; active = well fitted activation curve with a large enough effect in the signal ratio in the repeat runs, not every such curve was filed as active; the % refers to the signal ratio). In outline:
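p53RE-bla beta-lactamase reporter cells rested 5 h at 37 C/5% CO2, then received compounds in DMSO by pin transfer and were incubated 16 h at 37 C. LiveBLAzer B/G FRET substrate was loaded for 2 h at room temperature before fluorescence reading.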

Where “and” joins values, the source holds several entries; their conditions need not be identical. Equal values may be shown once. Inconclusive results are not listed. More than one record can exist for a structure, and the calls need not agree. Calls of active or inactive are those of the source. Unless noted, calls come from the whole dose curve.

This is an account of results in PubChem BioAssay (Tox21).

Sequence of 5-hydroxytryptamine receptor 2A (Homo sapiens) (P28223 whole entry, looked up): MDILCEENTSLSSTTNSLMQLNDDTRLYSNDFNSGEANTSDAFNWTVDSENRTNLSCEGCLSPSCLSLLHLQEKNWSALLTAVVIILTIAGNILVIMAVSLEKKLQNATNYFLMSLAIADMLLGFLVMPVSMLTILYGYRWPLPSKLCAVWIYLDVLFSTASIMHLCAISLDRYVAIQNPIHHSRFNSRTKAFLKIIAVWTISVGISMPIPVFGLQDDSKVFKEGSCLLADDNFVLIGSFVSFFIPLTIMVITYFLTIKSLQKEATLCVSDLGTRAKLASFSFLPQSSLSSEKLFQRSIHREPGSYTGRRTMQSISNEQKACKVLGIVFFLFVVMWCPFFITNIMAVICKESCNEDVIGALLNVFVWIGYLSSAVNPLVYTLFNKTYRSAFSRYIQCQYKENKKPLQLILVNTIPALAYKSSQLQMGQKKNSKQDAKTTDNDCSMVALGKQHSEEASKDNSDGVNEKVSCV
Sequence of Beta-2 adrenergic receptor (Homo sapiens) (P07550 whole entry, looked up): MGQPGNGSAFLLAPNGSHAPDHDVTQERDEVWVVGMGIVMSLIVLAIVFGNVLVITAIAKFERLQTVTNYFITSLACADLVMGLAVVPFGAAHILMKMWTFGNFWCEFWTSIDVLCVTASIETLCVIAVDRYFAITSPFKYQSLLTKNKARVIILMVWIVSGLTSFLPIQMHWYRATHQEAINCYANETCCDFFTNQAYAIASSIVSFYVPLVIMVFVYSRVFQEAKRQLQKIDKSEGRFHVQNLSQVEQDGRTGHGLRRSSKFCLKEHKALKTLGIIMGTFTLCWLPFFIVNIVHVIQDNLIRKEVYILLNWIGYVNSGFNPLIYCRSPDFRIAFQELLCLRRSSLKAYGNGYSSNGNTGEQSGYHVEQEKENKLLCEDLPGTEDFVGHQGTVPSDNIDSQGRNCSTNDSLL
Sequence of Gonadotropin-releasing hormone receptor (Homo sapiens) (P30968 whole entry, looked up): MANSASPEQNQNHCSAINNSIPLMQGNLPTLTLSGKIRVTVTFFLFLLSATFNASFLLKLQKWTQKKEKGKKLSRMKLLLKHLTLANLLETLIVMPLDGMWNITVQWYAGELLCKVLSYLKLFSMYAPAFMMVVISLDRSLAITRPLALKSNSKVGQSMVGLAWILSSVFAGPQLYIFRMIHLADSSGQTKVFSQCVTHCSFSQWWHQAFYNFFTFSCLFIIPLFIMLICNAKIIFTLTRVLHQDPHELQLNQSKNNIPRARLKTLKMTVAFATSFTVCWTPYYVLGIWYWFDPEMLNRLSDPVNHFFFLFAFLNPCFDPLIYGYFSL
Sequence of Muscarinic acetylcholine receptor M1 (Homo sapiens) (P11229 whole entry, looked up): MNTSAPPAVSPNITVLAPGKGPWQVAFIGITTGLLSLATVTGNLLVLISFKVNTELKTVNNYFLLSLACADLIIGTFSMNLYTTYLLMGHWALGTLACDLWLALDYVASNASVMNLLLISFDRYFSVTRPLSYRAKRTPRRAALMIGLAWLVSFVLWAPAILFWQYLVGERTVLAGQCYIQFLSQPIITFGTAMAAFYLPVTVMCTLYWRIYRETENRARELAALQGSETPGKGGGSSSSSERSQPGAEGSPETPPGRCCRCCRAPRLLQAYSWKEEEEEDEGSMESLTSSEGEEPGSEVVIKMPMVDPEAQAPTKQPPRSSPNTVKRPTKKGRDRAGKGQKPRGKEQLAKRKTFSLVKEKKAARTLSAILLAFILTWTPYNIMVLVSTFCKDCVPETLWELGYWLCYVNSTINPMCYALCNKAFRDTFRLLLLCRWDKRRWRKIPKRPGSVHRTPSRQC

Take `OC(Cc1ccccc1Cl)(Cn1[nH]cnc1=S)C1(Cl)CC1` (stereo not drawn): the Potency in test [1] is 10.9 µM (active); in [10] it was 38.9 µM (active). Moreover, the Potency entry in [2], in [3], in [4], in [5], in [6] and in test [7] was “inactive” throughout. The Potency entry in test [8], in test [9], in test [11], in test [12], in test [13] and in test [14] was “inactive” in each case. Further, the Potency result in test [15], in [16] and in test [17] was “inactive” each time.

With `C[C@H]1O[C@@H](O[C@H]2[C@@H](O)C[C@H](O[C@H]3[C@@H](O)C[C@H](O[C@H]4CC[C@@]5(C)[C@H](CC[C@@H]6[C@@H]5CC[C@]5(C)[C@@H](C7=CC(=O)OC7)CC[C@]65O)C4)O[C@@H]3C)O[C@@H]2C)C[C@H](O)[C@@H]1O`, the Potency in test [1] is 61.5 nM (active) and 119 nM (active); in test [7] it was 46.1 nM (active) and inactive; in test [8], 0.073 µM (active); in test [9], 81.9 nM (active) and 79.3 nM (active). Further, the Potency entry in [2], in test [3], in [4], in test [5], in test [6] and in [15] was “inactive” each time. Further, the Potency entry in test [16] and in test [17] was “inactive” in each case.

`CCc1ccc(C(=O)NN(C(=O)c2cc(C)cc(C)c2)C(C)(C)C)cc1`: the Potency result in [1], in test [2], in test [3], in test [4], in test [5] and in [6] was “inactive” in each case. Further, the Potency result in [7], in [8], in test [9], in test [18], in test [10] and in [12] was “inactive” each time. The Potency entry in test [15], in test [16] and in test [17] was “inactive” in each case. The Potency in test [11] is 2.98 µM (active).

For `CC1(C)C(C(=O)OC(C#N)c2cccc(Oc3ccccc3)c2)C1(C)C` (stereo not drawn), the Potency result in test [1], in test [2], in test [3], in [4], in test [5] and in test [6] was “inactive” throughout. Further, the Potency entry in test [7], in test [8], in test [9], in test [19], in test [18] and in test [11] was “inactive” each time. Besides, the Potency result in [12], in test [13], in test [14], in test [15] and in [17] was “inactive” in each case.

With `CCc1ccc(C2CCNCC2)cc1`, the Potency entry in [1], in test [2], in [3], in test [4], in test [5] and in [6] was “inactive” each time. Besides, the Potency result in test [7], in [8], in test [19], in [11], in test [12] and in test [13] was “inactive” in each case. The Potency entry in test [14], in test [15], in [16] and in [17] was “inactive” each time. Further, the results for the Potency in test [18] and in test [10] were 18.3 µM (active) and 8.49 µM (active), respectively.

As to `Nc1nc(N)nc(N)n1`, the Potency entry in test [1], in test [2], in test [3], in [4], in test [5] and in test [6] was “inactive” in each case. Also, the Potency entry in [7], in [8], in [19], in test [18], in test [10] and in test [11] was “inactive” each time. The Potency result in test [12], in test [13], in test [14], in test [15], in test [16] and in test [17] was “inactive” each time.
